# Laboratory results: PubChem BioAssay (NCATS)
# A number with no mark means an inactive call. Results filed as inconclusive are left out. Entries that show only a call come without a potency. Calls of active or inactive are those of the source. Unless noted, the call rests on the fitted dose curve; in most records, active means well fitted curve in the direction sought with a large enough effect; inconclusive means small, poorly fitted or top-dose-only effect, or another doubt; inactive means no such curve, though single readings can be large; an effect the other way counts as inactive or inconclusive.
# Columns and labels:
# [1] = target: Glucocorticoid receptor (Homo sapiens) (UniProt P04150); assay: GR-EFC Redistribution (AID 451; calls by dose curve; further: potency means the concentration at half of the fitted maximal effect); conditions: CHO-K1 GR-EFC translocation, beta-gal luminescence, 2 h
# How it was run: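 CHO-K1 cells stably expressing nuclear-localized β-gal enzyme acceptor and GR fused C-terminally to the enzyme donor fragment; ligand-driven nuclear translocation restores β-gal by complementation. Compounds titrated up to 46 uM final, 2 h at 37 °C; luminescence read.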
# [2] = target: Mitogen-activated protein kinase 10 (Mus musculus) (UniProt Q61831); assay: JNK3 AlphaScreen Assay (AID 530; active means well fitted curve in either direction with a large enough effect, not every such curve was filed as active;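 further: kinase came from lysate of stimulated human HepG2 cells; signal reports phosphorylation of biotinylated GST-cJun 1-79 at Ser73 with 10 µM ATP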); conditions: JNK3 lysate, c-Jun phosphorylation; series mostly up to 57.1 µM
# How it was run: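 Inhibitors reduce antibody binding to phosphorylated biotin-cJun, lowering AlphaScreen luminescence. Lysates from HepG2 cells pre-activated by IL-1beta plus TNF-alpha supplied JNK3; compounds were titrated.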
# [3] = VSVG counterscreen qHTS to identify inhibitors of SARS-CoV-2 cell entry (AID 1645847; calls by dose curve; further: potency means the concentration at half of the fitted maximal effect; nearly all actives have a fitted effect of over 65% in size); conditions: VSV-G pseudotyped particle entry, luciferase; series mostly up to 57.2 µM
# How it was run: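 Entry of VSV-G pseudotyped particles into human ACE2-expressing HEK293 cells was measured by luciferase luminescence 48 h after infection, with compound added 1 h beforehand.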
# [4] = target: 3',5'-cyclic-AMP phosphodiesterase 4B (Homo sapiens) (UniProt Q07343); assay: qHTS Assay for Inhibitors of PDE-IV (AID 607; active means well fitted activation curve with a large enough effect in the main read-out, with a control signal flat, not every such curve was filed as active; further: potency means the concentration at half of the fitted maximal effect); conditions: HEK293 ACTOne CNG channel cells, membrane potential fluorescence; series mostly up to 22.9 µM
# How it was run: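 Cell-based read-out of cAMP via a modified cyclic nucleotide-gated channel and membrane potential dye (535/590 nm) in HEK293 cells expressing PDE4 endogenously. Compounds tested up to 22.9 uM final; 100 uM RO 20-1724 reference.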
# [5] = Primary qHTS for inhibitors of SARS-S pseudo-typed particle cell entry (AID 1479145; calls by dose curve; further: potency means the concentration at half of the fitted maximal effect; nearly all actives have a fitted effect of over 45% in size); conditions: SARS-S pseudotyped particle cell entry, luciferase reporter; series mostly up to 57.1 µM
# [6] = Primary qHTS for Huh7 cytotoxicity: counterscreen for inhibitors of MERS-S pseudotyped particle cell entry (AID 1479147; calls by dose curve); conditions: cell viability read-out; series mostly up to 57.1 µM
# [7] = Primary qHTS for Vero E6 cytotoxicity: counterscreen for inhibitors of SARS-S pseudo-typed particle cell entry (AID 1479150; calls by dose curve); conditions: cell viability; series mostly up to 57.1 µM
# [8] = Primary qHTS for inhibitors of MERS-S pseudo-typed particle cell entry (AID 1479149; calls by dose curve; further: nearly all actives have a fitted effect of over 60% in size); conditions: MERS-S pseudotyped particle entry, luciferase; series mostly up to 57.1 µM
# [9] = target: Ubiquitin carboxyl-terminal hydrolase 1 (Homo sapiens) (UniProt O94782); assay: Inhibitors of USP1/UAF1: Pilot qHTS (AID 504865); conditions: purified USP1/UAF1, Ub-rhodamine cleavage fluorescence; series mostly up to 114 µM;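 further: rhodamine fluorescence freed from ubiquitin-rhodamine substrate followed over time; top concentration of the series differs between compounds; nearly all actives have a fitted effect of over 35% in size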
# How it was run: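 Enzyme-free wells gave the negative control, while test wells held 1nM USP1/UAF1 preincubated with compound for 15 min at room temperature. Ub-Rho at 150nM final started the reaction, and fluorescence at 480/540 nm was recorded kinetically.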
# [10] = target: Luciferin 4-monooxygenase (Photinus pyralis) (UniProt P08659); assay: Biochemical firefly luciferase enzyme assay for NPC (AID 624030);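 further: purified P. pyralis luciferase at 10 nM with luciferin and ATP substrate; nearly all actives have a fitted effect of over 70% in size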; conditions: purified P. pyralis luciferase, luminescence, 5 min; series mostly up to 58.6 µM
# How it was run: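 Counter-screen for direct inhibition of the luciferase enzyme by approved-drug library compounds, run at 10 nM enzyme in 50 mM Tris acetate (final). Luminescence was read within 5 min of enzyme-buffer addition and normalized to PTC124 versus DMSO (0%).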
# [11] = Counterscreen for APE1 Inhibitors: Fluorescent Dye Displacement Validation Assay (AID 1707); conditions: fluorescent dye displacement from DNA; series mostly up to 57.1 µM
# How it was run: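 Compounds are scored by their ability to displace Thiazole Orange (250 nM) from a 50 nM TAMRA-tagged duplex bearing a tetrahydrofuran abasic site. Buffer is 50 mM Tris-HCl pH7.5, 50mM NaCl, 2 mM MgCl2, 0.01% Tween-20.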
# [12] = AP1 Signaling Pathway (AID 357; active means well fitted curve in either direction with a large enough effect, not every such curve was filed as active); conditions: ME-180 AP-1-bla reporter, EGF-induced, beta-lactamase ratio, 5 h; series mostly up to 17.2 µM
# How it was run: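 Modulation of EGF-driven AP-1 transcription was assessed with a beta-lactamase reporter in ME-180 cells. Compound and EC50 EGF were co-incubated 5 hours at 37 °C before 2.5-hour CCF4 loading at room temperature and dual-emission reading.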
# [13] = Stat Signaling Pathway (AID 446; active means well fitted curve in either direction with a large enough effect, not every such curve was filed as active;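 further: ME-180 cervical cancer cells given 40 pM IL-6 alongside compound; SIE-controlled beta-lactamase reporter measured as 460/530 nm FRET emission ratio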); conditions: ME-180 SIE beta-lactamase reporter, IL-6 stimulated, 5 h; series mostly up to 17.2 µM
# How it was run: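 Reporter line: ME-180 cervical carcinoma, SIE-beta-lactamase. Treatment: compound with 40 pM IL-6, 5 hrs, 37 C, in low-serum OPTI-MEM with 10 mM HEPES pH 7.3. Detection: 460/530 nm fluorescence.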
# [14] = target: Guanine nucleotide-binding protein G(i) subunit alpha-1 (Homo sapiens) (UniProt P63096); assay: qHTS Assay for Inhibitors of RGS12 GoLoco Motif Activity (Green Fluorophore) (AID 879); conditions: Galphai1/FITC-RGS12 GoLoco peptide, fluorescence polarization; series mostly up to 57.1 µM;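 further: negative values mean loss of peptide binding seen as reduced polarization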
# How it was run: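 Fluorescence polarization assay: 50 nM Gαi1 with 10 nM FITC-labeled RGS12 GoLoco peptide in 10 mM Tris pH 7.5, 150 mM NaCl, 0.1 mM GDP, 0.05% NP40, 10 min at room temperature with compound.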
# [15] = target: Pyruvate kinase (Leishmania mexicana) (UniProt Q27686); assay: qHTS Validation Assay for Inhibitors of Leishmania Mexicana Pyruvate Kinase (AID 945); further: potency means the concentration at half of the fitted maximal effect; conditions: purified L. mexicana pyruvate kinase, enzyme activity, E451W mutant enzyme; series mostly up to 57.5 µM
# How it was run: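 Read-out: luminescence from PKLight stop/detection reagent, data normalized to DMSO. Reaction: 0.2 nM E451W LmPYK, 0.5 mM PEP, 0.1 mM ADP, pH 7.2, 1 h room temperature.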
# [16] = target: Pyruvate kinase PKM (Homo sapiens) (UniProt P14618); assay: qHTS Assay for Activators of Human Muscle Pyruvate Kinase (AID 954; active means well fitted curve in the direction sought with a large enough effect, not every such curve was filed as active); conditions: purified human muscle pyruvate kinase, luciferase-coupled luminescence, 1 h; series mostly up to 57.5 µM
# How it was run: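 Human PKM2 activity is measured as ATP generation, detected by luciferase-coupled luminescence. The enzyme (0.1 nM) acts on 0.5 mM PEP and 0.1 mM ADP for 1 h at ambient temperature; data are normalized to uninhibited and full-inhibition wells.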
# [17] = target: Alpha-galactosidase (Coffea arabica) (UniProt Q42656); assay: Counterscreen for Glucocerebrosidase Inhibitors: qHTS Assay for Coffee Bean alpha-Galactosidase at pH 4.5 (AID 957); conditions: purified coffee bean alpha-galactosidase, fluorogenic substrate; series mostly up to 76.9 µM
# How it was run: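 Coffee bean enzyme (2 nM) with 80 uM 4-methylumbelliferyl alpha-D-galactopyranoside in 50 mM citric acid, 0.005% Tween-20, pH 4.5, 20 min at room temperature; compounds 0.7 nM–77 uM. Stopped at pH 10, fluorescence 365/440 nm; AC50 from Hill fits.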
# [18] = target: Alpha-galactosidase A (Homo sapiens) (UniProt P06280); assay: Counterscreen for Glucocerebrosidase Inhibitors: qHTS Assay for Human alpha-Galactosidase at pH 4.5 (AID 992); conditions: purified enzyme, fluorogenic substrate; series mostly up to 76.9 µM
# How it was run: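 Quantitative HTS: compounds tested from 0.7 nM up to 77 uM against 2 nM enzyme with 80 uM 4-MU alpha-D-galactopyranoside. The 20 min room-temperature reaction is stopped with 1M NaOH/1M glycine, pH 10.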
# [19] = target: alpha-glucosidase (Oryza sativa, rice) (UniProt Q653V4); assay: Counterscreen for Glucocerebrosidase Inhibitors: qHTS Assay for Rice alpha-Glucosidase at pH 5.0 (AID 997); conditions: rice alpha-glucosidase enzyme activity; series mostly up to 76.9 µM
# How it was run: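 Rice alpha-glucosidase (4 nM final) with 400 uM 4-methylumbelliferyl-alpha-D-glucopyranoside in citrate buffer pH 5.0, 20 min at room temperature, stopped at pH 10; fluorescence 365/440 nm, compounds 0.7 nM–77 uM, AC50 from Hill fits.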
# Chain of Pyruvate kinase PKM (Homo sapiens) (P14618 whole entry, looked up): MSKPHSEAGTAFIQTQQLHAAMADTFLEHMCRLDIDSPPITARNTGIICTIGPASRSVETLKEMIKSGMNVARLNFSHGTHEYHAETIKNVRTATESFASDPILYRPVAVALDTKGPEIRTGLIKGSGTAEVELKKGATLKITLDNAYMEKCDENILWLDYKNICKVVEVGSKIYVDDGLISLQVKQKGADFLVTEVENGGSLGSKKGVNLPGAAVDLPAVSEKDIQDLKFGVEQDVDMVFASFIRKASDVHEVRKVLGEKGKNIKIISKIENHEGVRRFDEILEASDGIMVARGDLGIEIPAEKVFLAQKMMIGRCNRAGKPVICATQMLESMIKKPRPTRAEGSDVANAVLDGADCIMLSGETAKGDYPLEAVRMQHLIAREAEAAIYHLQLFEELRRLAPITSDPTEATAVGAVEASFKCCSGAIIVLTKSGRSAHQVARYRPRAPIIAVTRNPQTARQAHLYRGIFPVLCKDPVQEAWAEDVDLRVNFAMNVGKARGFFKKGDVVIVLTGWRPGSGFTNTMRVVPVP
# Chain of Pyruvate kinase (Leishmania mexicana) (Q27686 2-499 E452W): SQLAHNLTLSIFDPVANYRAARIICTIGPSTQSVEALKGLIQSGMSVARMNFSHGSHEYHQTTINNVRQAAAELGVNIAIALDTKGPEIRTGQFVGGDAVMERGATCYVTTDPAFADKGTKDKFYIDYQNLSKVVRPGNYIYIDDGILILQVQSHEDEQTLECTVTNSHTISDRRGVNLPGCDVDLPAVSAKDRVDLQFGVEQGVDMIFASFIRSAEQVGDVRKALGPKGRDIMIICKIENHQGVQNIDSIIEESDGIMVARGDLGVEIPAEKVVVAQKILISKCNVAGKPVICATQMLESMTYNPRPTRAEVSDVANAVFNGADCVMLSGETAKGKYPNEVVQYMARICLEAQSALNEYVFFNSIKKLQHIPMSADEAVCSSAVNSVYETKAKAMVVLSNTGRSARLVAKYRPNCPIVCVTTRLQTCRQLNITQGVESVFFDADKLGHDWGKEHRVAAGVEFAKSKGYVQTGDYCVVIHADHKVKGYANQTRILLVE
# Chain of Guanine nucleotide-binding protein G(i) subunit alpha-1 (Homo sapiens) (P63096 whole entry, looked up): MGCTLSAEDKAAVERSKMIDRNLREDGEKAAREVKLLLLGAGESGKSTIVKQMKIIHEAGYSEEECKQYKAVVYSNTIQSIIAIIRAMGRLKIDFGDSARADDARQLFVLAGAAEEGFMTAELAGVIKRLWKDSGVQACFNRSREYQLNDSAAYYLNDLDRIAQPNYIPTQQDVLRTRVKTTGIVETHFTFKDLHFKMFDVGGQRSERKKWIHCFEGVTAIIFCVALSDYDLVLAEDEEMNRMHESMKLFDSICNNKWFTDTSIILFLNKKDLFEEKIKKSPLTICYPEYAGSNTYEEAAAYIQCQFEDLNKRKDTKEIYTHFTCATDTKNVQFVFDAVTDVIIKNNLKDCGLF
# Chain of 3',5'-cyclic-AMP phosphodiesterase 4B (Homo sapiens) (Q07343 whole entry, looked up): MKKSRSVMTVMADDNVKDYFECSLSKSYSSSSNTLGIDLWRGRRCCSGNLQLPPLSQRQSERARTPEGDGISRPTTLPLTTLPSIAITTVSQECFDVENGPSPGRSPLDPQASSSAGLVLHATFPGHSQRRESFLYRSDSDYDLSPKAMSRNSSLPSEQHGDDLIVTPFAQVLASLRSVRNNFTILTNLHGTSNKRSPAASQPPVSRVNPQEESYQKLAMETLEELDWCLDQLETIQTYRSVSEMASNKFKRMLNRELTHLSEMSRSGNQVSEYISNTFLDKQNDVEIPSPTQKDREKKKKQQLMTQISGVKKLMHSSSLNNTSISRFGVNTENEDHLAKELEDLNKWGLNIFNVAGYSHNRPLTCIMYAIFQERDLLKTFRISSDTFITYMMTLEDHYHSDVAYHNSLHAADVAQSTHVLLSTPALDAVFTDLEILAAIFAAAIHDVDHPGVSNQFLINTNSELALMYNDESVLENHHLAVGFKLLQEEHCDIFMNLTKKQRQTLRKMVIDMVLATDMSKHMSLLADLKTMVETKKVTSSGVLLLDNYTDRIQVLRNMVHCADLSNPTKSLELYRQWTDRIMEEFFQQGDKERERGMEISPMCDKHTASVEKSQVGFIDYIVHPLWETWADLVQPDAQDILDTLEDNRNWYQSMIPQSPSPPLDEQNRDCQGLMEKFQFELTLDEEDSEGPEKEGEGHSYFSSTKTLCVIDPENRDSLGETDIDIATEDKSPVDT
# Chain of Alpha-galactosidase A (Homo sapiens) (P06280 whole entry, looked up): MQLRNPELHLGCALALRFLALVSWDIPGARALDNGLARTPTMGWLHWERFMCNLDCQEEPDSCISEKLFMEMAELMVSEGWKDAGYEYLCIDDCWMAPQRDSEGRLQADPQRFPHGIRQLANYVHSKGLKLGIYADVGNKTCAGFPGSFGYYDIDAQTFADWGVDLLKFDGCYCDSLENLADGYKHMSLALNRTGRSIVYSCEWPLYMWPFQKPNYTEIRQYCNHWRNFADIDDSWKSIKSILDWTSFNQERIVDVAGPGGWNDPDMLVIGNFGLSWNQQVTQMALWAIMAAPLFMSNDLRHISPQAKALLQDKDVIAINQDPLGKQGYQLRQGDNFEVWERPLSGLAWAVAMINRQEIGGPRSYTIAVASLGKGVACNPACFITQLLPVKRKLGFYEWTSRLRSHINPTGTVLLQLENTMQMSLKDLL
# Chain of Alpha-galactosidase (Coffea arabica) (Q42656 whole entry, looked up): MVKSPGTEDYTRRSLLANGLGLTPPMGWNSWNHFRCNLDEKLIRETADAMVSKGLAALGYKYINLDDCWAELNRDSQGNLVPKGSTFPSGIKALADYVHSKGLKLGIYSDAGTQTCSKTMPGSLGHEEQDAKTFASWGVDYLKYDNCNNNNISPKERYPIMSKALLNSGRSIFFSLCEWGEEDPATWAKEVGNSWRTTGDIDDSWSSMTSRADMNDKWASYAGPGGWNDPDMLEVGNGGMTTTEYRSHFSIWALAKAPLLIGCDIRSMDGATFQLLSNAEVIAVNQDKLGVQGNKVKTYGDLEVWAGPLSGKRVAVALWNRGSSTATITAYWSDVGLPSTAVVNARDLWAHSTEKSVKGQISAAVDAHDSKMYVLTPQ
# Chain of Glucocorticoid receptor (Homo sapiens) (P04150 whole entry, looked up, the tested form may be a part): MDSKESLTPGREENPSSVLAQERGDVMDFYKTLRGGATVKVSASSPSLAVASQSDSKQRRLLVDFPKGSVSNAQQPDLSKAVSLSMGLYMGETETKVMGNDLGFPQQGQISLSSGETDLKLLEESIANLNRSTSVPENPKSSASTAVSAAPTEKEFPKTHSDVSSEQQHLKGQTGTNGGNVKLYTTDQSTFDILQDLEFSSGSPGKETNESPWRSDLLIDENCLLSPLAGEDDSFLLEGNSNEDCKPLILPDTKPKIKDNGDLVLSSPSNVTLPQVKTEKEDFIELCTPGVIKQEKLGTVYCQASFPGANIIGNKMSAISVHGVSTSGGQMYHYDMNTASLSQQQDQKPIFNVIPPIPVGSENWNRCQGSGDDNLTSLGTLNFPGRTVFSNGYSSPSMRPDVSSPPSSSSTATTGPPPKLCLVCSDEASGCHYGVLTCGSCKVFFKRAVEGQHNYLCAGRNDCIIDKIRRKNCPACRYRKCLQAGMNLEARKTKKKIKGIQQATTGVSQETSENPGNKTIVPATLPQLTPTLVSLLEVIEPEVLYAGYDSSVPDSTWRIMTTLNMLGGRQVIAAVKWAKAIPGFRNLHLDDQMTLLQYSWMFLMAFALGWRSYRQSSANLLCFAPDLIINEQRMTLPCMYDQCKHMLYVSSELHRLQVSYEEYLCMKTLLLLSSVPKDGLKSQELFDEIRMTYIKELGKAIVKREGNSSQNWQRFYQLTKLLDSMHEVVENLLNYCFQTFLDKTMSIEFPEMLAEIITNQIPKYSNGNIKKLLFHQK
# Chain of Luciferin 4-monooxygenase (Photinus pyralis) (P08659 whole entry, looked up): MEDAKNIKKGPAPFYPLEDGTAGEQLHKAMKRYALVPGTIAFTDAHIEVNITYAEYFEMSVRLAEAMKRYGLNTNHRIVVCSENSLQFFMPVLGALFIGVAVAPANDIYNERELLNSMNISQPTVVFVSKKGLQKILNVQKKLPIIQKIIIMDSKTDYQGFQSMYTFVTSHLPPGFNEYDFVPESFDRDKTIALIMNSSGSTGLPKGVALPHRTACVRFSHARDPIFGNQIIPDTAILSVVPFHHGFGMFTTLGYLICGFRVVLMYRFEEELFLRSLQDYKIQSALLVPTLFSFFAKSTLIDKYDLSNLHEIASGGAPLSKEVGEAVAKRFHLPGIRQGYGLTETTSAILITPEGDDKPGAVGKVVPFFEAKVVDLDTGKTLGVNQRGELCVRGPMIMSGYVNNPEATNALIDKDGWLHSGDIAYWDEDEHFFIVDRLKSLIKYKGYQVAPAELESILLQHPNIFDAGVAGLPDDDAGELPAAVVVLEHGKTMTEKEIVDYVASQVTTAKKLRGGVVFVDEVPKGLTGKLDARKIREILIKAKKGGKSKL
structure (smiles),measurement,setting,value
CN(C)[C@@H]1C(=O)C(C(N)=O)=C(O)[C@]2(O)C(=O)C3=C(O)c4c(O)cccc4[C@@](C)(O)[C@@H]3C[C@@H]12,Potency,[1],> 46 µM
same,outcome,[2],inactive
C/C=C(\C)C(=O)N[C@@H](c1ccccc1)[C@@H](O)C(=O)O[C@H]1C[C@@]2(O)[C@@H](OC(=O)c3ccccc3)[C@@H]3[C@]4(OC(C)=O)CO[C@@H]4C[C@H](O)[C@@]3(C)C(=O)[C@H](OC(C)=O)C(=C1C)C2(C)C,Potency,[3],0.108 µM (active)
CC(C)(O)/C=C\C(=O)[C@](C)(O)[C@H]1[C@H](O)C[C@]2(C)[C@@H]3CC=C4[C@@H](C=C(O)C(=O)C4(C)C)[C@]3(C)C(=O)C[C@@]12C,Potency,[1],> 9.22 µM
same,"activity change, negative = inhibition",[2],2.97% [at 11.4 µM]
same,Potency,[4],inactive
Cc1c(N)nc([C@H](CC(N)=O)NC[C@@H](N)C(N)=O)nc1C(=O)N[C@H](C(=O)N[C@@H](C)[C@H](O)[C@@H](C)C(=O)N[C@@H](C(=O)NCCc1nc(-c2nc(C(=O)NCCC[S+](C)C)cs2)cs1)[C@@H](C)O)C(O[C@H]1O[C@H](CO)[C@H](O)[C@@H](O)[C@H]1O[C@H]1O[C@H](CO)[C@@H](O)[C@H](OC(N)=O)[C@@H]1O)c1cnc[nH]1 (some centres not stated),Potency,[5],14.1 µM (active)
same,Potency,[6],inactive
same,Potency,[7],inactive
same,Potency,[3],0.0341 µM (active)
CC(C)[C@]12O[C@H]1[C@@H]1O[C@@]13[C@@]1(C)CCC4=C(COC4=O)[C@@H]1C[C@@H]1O[C@@]13C2=O,Potency,[3],0.341 µM (active)
CO[C@H]1CCC(O[C@H]2C[C@H]([C@]3(C)CC[C@]4(C[C@H](O)[C@@H](C)[C@@H]([C@@H](C)/C=C(\C)C(=O)[C@H](C)C[C@H](C)C(=O)O)O4)O3)O[C@]3(O[C@@H]([C@H]4O[C@@](O)(CO)[C@H](C)C[C@@H]4C)C[C@@H]3C)[C@@H]2C)O[C@@H]1C (some centres not stated),Potency,[3],0.607 µM (active)
C=C(C)[C@@H]1CCC(C)=C[C@H]1c1c(O)cc(CCCCC)cc1O,Potency,[6],inactive
same,Potency,[8],inactive
same,Potency,[7],inactive
same,Potency,[3],24.1 µM (active)
CC12CCC3C(CCC4=C(O)C(=O)CCC43C)C1CCC2=O (configuration not stated),Potency,[9],inactive
same,Potency,[10],inactive
CCCN(CCC)[C@@H]1CCc2c(F)ccc(O)c2C1,outcome,[11],inactive
C#CCN(C)C(C)Cc1ccccc1 (configuration not stated),outcome,[12],inactive
same,outcome,[13],inactive
Cc1cc(/C=C/C#N)cc(C)c1Nc1ccnc(Nc2ccc(C#N)cc2)n1,Potency,[5],22.4 µM (active)
NNCc1cccc(O)c1,outcome,[12],inactive
same,outcome,[13],inactive
same,Potency,[1],> 46 µM
same,outcome,[2],inactive
same,Potency,[4],inactive
same,outcome,[14],inactive
same,Potency,[15],10 µM (active)
same,outcome,[16],inactive
same,outcome,[17],inactive
same,outcome,[18],inactive
same,outcome,[19],inactive
C/C1=C/C[C@@H](/C(C)=C/c2csc(C)n2)OC(=O)C[C@H](O)C(C)(C)C(=O)[C@H](C)[C@@H](O)[C@@H](C)CCC1,Potency,[3],0.0607 µM (active)
CCCN(CCC)C(=O)Cc1c(-c2ccc(Cl)cc2)nc2c(Cl)cc(Cl)cn12,outcome,[12],inactive
same,outcome,[13],inactive
same,Potency,[1],> 46 µM
same,Potency,[4],2.51 µM (active)
same,outcome,[14],inactive
same,Potency,[15],inactive
same,outcome,[16],inactive
same,outcome,[17],inactive
same,outcome,[18],inactive
same,outcome,[19],inactive
C[C@H]1C2Cc3ccc(O)cc3[C@]1(C)CCN2CC1CC1,Potency,[9],inactive
same,Potency,[10],inactive
NCC#Cc1ccccc1,outcome,[12],inactive
same,outcome,[13],inactive
same,Potency,[1],> 46 µM
same,outcome,[2],inactive
same,Potency,[4],inactive
same,outcome,[14],inactive
same,Potency,[15],inactive
same,outcome,[16],inactive
same,outcome,[17],inactive
same,outcome,[18],inactive
same,outcome,[19],inactive
